Reference: PubChem BioAssay (EPA / NIEHS)
Where “and” joins values, the source holds several entries; their conditions need not be identical. Equal values may be shown once. Some structures have more than one record in an assay (separate samples or runs), and their calls can disagree. Calls of active or inactive are those of the source. How the source made its calls: active means hit-call score of the fitted dose curve at least 0.9, where 1 is the maximum; inactive means score below 0.9.

read-out: growth arrest and DNA damage 45 (GADD45G), GADD45G (gene 10912); experiment: LTEA_HepaRG_GADD45G: Life Technologies and Expression Analysis (LTEA) Assay for growth arrest and DNA damage 45 (GADD45G) using HepaRG (AID 2283499); conditions: mRNA level, 48 h; actives raise or lower the signal
Outline: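 Gain or loss of GADD45G mRNA, quantified by TaqMan qRT-PCR against three housekeeping genes, is fitted in both directions relative to 0.5% DMSO. Human HepaRG cultures receive test chemical for 48 h at up to 100 uM.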

SMILES	outcome
CS/C(C)=N/OC(=O)N(C)SN(C)C(=O)O/N=C(\C)SC	inactive
CCCN(CCC)c1c([N+](=O)[O-])cc(S(N)(=O)=O)cc1[N+](=O)[O-]	inactive
Oc1ccccc1-c1ccccc1	inactive
COC(=O)C(C)Oc1ccc(Oc2ccc(Cl)cc2Cl)cc1 (stereo unspecified)	inactive
O=C(O)c1nc(Cl)ccc1Cl	inactive

read-out: Glutamate-cysteine ligase regulatory (GCLM), GCLM (gene 2730); experiment: LTEA_HepaRG_GCLM: Life Technologies and Expression Analysis (LTEA) Assay for Glutamate-cysteine ligase regulatory (GCLM) using HepaRG (AID 2283500); conditions: mRNA level, 48 h; actives raise or lower the signal
Outline: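 Differentiated human HepaRG cells exposed 48 h in serum-free induction medium to 8-point half-log concentrations (top 100 uM, 0.5% DMSO), in duplicate. GCLM mRNA quantified by qRT-PCR, normalized to ACTB, GAPDH, POLR2A; bidirectional fitting versus DMSO.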

SMILES	AC50	outcome
N#Cc1cc(Br)c(O)c(Br)c1	1.34 µM (active)	–
CCOC(=O)C(Cl)Cc1cc(-n2nc(C)n(C(F)F)c2=O)c(F)cc1Cl (stereo unspecified)	–	inactive
CC(C)Oc1cc(-n2nc(C(C)(C)C)oc2=O)c(Cl)cc1Cl	50 µM (active)	–
COc1nc(NC(C)C)nc(NC(C)C)n1	–	inactive
C=CCC1=C(C)C(OC(=O)C2C(C=C(C)C)C2(C)C)CC1=O (stereo unspecified)	–	inactive
CCc1nn(C)c(C(=O)NCc2ccc(C(C)(C)C)cc2)c1Cl	12.2 µM (active)	–
COc1cnc(OC)n2nc(NS(=O)(=O)c3c(OCC(F)F)cccc3C(F)(F)F)nc12	–	inactive
CCOC(=O)CC(SP(=S)(OC)OC)C(=O)OCC (stereo unspecified)	–	inactive
Cc1cc(Cl)ccc1OCC(=O)O	–	inactive
COP(=S)(OC)Oc1nc(Cl)c(Cl)cc1Cl	–	inactive
CO/C=C(/C(=O)OC)c1ccccc1Oc1cc(Oc2ccccc2C#N)ncn1	75.6 µM (active) and 63.3 µM (active) and 71.8 µM (active)	–
CNC(=O)ON=CC(C)(C)SC	–	inactive
CC(Oc1ccc(Cl)cc1Cl)C(=O)O (stereo unspecified)	–	inactive
CCCCNC(=O)OCC#CI	–	inactive
COC(=O)c1ccccc1C(=O)OC	–	inactive
CN(C)C(=S)SSC(=S)N(C)C	–	inactive
CCCCC(CC)COC(=O)c1ccccc1C(=O)OCC(CC)CCCC (stereo unspecified)	–	inactive
C=CCC1=C(C)[C@@H](OC(=O)[C@@H]2[C@@H](C=C(C)C)C2(C)C)CC1=O	–	inactive
CON(C)C(=O)Nc1ccc(Cl)c(Cl)c1	73.2 µM (active)	–
C#CCOS(=O)OC1CCCCC1Oc1ccc(C(C)(C)C)cc1 (stereo unspecified)	9.92 µM (active)	–
CS/C(C)=N/OC(=O)N(C)SN(C)C(=O)O/N=C(\C)SC	–	inactive
CCCN(CCC)c1c([N+](=O)[O-])cc(S(N)(=O)=O)cc1[N+](=O)[O-]	92 µM (active)	inactive
Oc1ccccc1-c1ccccc1	–	inactive
COC(=O)C(C)Oc1ccc(Oc2ccc(Cl)cc2Cl)cc1 (stereo unspecified)	–	inactive
O=C(O)c1nc(Cl)ccc1Cl	–	inactive
